According to PubChem BioAssay (EPA / NIEHS):
Where “and” joins values, the source holds several entries; their conditions need not be identical. Equal values may be shown once. Inconclusive results are not listed. Some structures have more than one record in an assay (separate samples or runs), and their calls can disagree. Calls of active or inactive are those of the source. Rule for the calls: active = hit-call score of the fitted dose curve at least 0.9, where 1 is the maximum; inconclusive = response in the unintended direction; inactive = score below 0.9.

Biological target: Cellular tumor antigen p53 (Homo sapiens) (UniProt P04637)
Assay: TOX21_p53_BLA_p2_ratio: Tox21 HCT-116 p53 Agonism Beta-lactamase Assay, Ratio, Phase 2 (AID 2283592)
Description: TOX21_p53_BLA_p2 is a cell-based, single-readout assay that uses HCT116, a human intestinal cell line, […] in a 1536-well plate.TOX21_p53_BLA_p2_ratio is an assay readout measuring reporter gene via receptor activity and designed using inducible reporter (beta lactamase induction) detected with GAL4 b-lactamase reporter gene. The signal is derived from the ratio of cleaved (ch2) to uncleaved (ch1) reporter gene substrate used as the measure of target activity.Data from the assay component TOX21_p53_BLA_p2_ratio was analyzed into 1 assay endpoint. This assay endpoint, TOX21_p53_BLA_p2_ratio, was analyzed in the positive analysis fitting direction relative to DMSO as the negative control and baseline of activity. Using a type of inducible reporter, gain-of-signal activity can be used to understand changes in the reporter gene as they relate to the gene TP53. Furthermore, this assay endpoint can be referred to as a primary readout, because this assay has produced multiple assay endpoints and this ratio serves a reporter gene function to understand target activity. To generalize the intended target to other relatable targets, this assay endpoint is annotated to the DNA binding intended target family, where the subfamily is tumor suppressor.
Thawing Method: Place 14 mL of pre-warmed thaw medium into a 15 mL of conical tub. Remove the vial of cells to be thawed from liquid nitrogen and thaw rapidly by placing at 37C in a water bath with gentle agitation for 1-2 minutes. Decontaminate the vial by wiping with 70% ethanol before opening in a biological safety cabinet. Transfer the vial contents drop-wise into 14 mL of thaw medium in a sterile 15-mL conical tub. Centrifuge cells at 900 rpm for 4 minutes and resuspend in thaw medium. Transfer contents to the T75 tissue culture flask containing Thaw Medium and place flask in a humidified 37C/5% CO2 incubator. Switch to growth medium at first passage.Propagation Method: Aspirate medium, rinse once in DPBS, add 0.25% Trypsin/EDTA and swirl to coat the cell evenly. Add an equal volume of Growth Medium to inactivate Trypsin after 2-3 minutes incubation at 37C. Centrifuge cells at 900 rpm for 4 minutes and resuspend in growth medium. Cell should be passage or fed at least twice a week.Assay Protocol: Harvest cells from culture in growth medium and resuspend in assay medium. 2.2 Dispense 4000 cells/5 uL/well into 1536-well black/clear bottom plates using a Multidrop dispenser. After the cells were incubated at 37C for 5 hours, 23 nL of compounds dissolved in DMSO were transferred to the assay plate by a PinTool resulting in a 217-fold dilution. Incubate the plates for 16 hours at 37C, 5% CO2. Add 1 uL of 6X LiveBLAzer FRET B/G (CCF4-AM) Substrate Mixture to each well using a BioRAPTR dispenser and incubate the plates at room temperature for 2 hours. Measure fluorescence intensity at 460 and 530 nm emission and 405 nm excitation by an Envision detector. Data is expressed as the ratio of 460nm/530nm emissions. Add 4 uL of Cell-titer Glo to each well using BioRAPTR and incubate the plates at room temperature for 2 hours. Measure fluorescence intensity by a VewLux plate reader.

Cellular tumor antigen p53 (Homo sapiens), sequence (P04637 whole entry, looked up): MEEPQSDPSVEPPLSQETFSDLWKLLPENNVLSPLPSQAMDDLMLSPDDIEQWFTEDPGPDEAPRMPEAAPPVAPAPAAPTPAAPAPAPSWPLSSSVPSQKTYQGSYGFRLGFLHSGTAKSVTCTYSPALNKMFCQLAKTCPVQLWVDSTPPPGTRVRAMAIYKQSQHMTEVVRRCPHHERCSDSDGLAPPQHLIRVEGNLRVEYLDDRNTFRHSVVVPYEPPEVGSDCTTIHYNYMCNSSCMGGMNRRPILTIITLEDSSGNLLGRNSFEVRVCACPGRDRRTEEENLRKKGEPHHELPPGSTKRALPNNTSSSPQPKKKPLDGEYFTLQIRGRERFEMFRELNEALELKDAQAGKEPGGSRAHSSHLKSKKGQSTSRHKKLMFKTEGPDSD

Structure (SMILES) | outcome | AC50
O=S(=O)(O)c1ccc2ccccc2c1 | inactive | –
CC/C=C\CCOC(=O)c1ccccc1 | inactive | –
Cc1ccc(S(=O)(=O)NCl)cc1 | inactive | –
CCCCCC=O | inactive | –
C#C[C@]1(O)CC[C@H]2[C@@H]3CCc4cc(OC)ccc4[C@H]3CC[C@@]21C | inactive | –
C1COCCN1 | inactive | –
C(=C(c1ccccc1)c1ccccc1)c1ccccc1 | inactive | –
O=C(OCCOCCOCCOC(=O)c1ccccc1)c1ccccc1 | inactive | –
Nc1cc(Cl)c(N)c(Cl)c1 | inactive | –
CNC(=S)NC | inactive | –
CCc1ccc(C(c2ccc(CC)cc2)C(Cl)Cl)cc1 | inactive | –
Oc1ccc(Nc2ccccc2)cc1 | inactive | –
CCCCCCOC(=O)c1ccccc1O | inactive | –
COC(=O)C1CCC(C(=O)OC)CC1 (configuration not stated) | inactive | –
Nc1ccc([N+](=O)[O-])cc1O | inactive | –
CCC(=O)OCCc1ccccc1 | inactive | –
CCCCOc1ccc(N)cc1 | inactive | –
CCCCCCCCCCCCCCCC[N+](C)(C)Cc1ccccc1 | inactive | 64.7 µM (active)
CCCCNc1ccccc1 | inactive | –
Nc1ccc(S(=O)(=O)Nc2nccs2)cc1 | inactive | –
CCN(CC)c1ccc2c(C)cc(=O)oc2c1 | – | 36.8 µM (active) and 44.9 µM (active)
CN(C)Cc1ccccc1O | inactive | –
CCCCCCOC(=O)c1ccccc1 | inactive | –
OC[C@@H](O)[C@@H](O)[C@H](O)[C@@H](O)CO | inactive | –
Cc1cc(C)cc(O)c1 | inactive | –
O=C(C=Cc1ccccc1)OCC=Cc1ccccc1 | inactive | –
